Laboratory results as given in PMC4336329 (PLoS ONE, 2015).
About 14,000 (4.5%) of roughly 310,000 compounds showed an effect of 50% or more. Effects have a minus sign here. The full list was thinned out, with strong results kept by preference.

biological target: human ether-à-go-go-related gene (hERG) potassium channel (human, UniProt Q12809); experiment: primary screen, population patch clamp on CHO cells stably expressing hERG; higher = less effect of the substance
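Also: peak tail current of the secondary pulse compared with the same well before compound.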

human ether-à-go-go-related gene (hERG) potassium channel, sequence (Q12809 whole entry, looked up): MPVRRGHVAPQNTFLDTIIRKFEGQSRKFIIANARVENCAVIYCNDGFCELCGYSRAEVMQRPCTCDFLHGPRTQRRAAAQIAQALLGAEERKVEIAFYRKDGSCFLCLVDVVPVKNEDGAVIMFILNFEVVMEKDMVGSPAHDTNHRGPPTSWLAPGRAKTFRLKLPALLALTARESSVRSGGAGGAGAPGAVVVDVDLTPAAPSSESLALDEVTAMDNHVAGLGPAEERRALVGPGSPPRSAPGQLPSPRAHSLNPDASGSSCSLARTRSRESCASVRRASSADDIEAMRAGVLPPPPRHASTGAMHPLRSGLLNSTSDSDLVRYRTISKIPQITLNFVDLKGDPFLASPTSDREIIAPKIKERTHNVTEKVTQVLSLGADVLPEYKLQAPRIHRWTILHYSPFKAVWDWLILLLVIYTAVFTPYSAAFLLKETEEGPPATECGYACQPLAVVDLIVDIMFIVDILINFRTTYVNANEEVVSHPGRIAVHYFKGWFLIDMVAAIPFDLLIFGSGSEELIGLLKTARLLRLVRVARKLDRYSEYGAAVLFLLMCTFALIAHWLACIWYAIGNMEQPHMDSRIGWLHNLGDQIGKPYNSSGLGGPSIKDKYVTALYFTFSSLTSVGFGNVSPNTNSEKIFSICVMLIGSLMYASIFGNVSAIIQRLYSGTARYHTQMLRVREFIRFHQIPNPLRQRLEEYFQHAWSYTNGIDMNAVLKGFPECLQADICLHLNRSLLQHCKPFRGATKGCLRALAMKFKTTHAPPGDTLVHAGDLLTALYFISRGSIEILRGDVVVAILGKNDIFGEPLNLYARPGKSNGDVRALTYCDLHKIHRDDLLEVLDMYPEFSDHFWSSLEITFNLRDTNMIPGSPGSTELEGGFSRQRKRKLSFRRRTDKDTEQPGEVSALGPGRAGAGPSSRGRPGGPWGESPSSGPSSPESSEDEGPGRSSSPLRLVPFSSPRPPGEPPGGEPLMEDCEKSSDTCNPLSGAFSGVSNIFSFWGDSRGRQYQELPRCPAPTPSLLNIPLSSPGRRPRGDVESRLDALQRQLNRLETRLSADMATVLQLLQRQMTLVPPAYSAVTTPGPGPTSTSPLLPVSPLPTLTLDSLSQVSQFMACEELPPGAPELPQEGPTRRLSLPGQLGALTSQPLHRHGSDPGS

Compound | hERG current change (%, negative = inhibition) at 10uM
Cc1ccc(-c2cc(-c3ccccc3)cc(-c3ccccc3)[n+]2-c2ccccc2C(=O)O)cc1.[O-][Cl+3]([O-])([O-])[O-] | -21.5%
O=C(COC(=O)c1ccc(F)cc1F)Nc1ncccn1 | -3.24%
CCCn1c(N)c(C(=O)CN(C)CC(=O)Nc2ccccc2C(F)(F)F)c(=O)[nH]c1=O | -0.764%
CC(C)CC(=O)N1CCC(N2CCN(c3ccccc3)CC2)CC1 | -12%
COCCNC(=S)N(CCCN(C)C)Cc1cc2cc3c(cc2[nH]c1=O)OCCO3 | 24.9%
NS(=O)(=O)c1ccc(NCc2cc(Cl)ccc2OCc2ccc(F)cc2)cc1 | 3.36%
O=[N+]([O-])c1cc(F)c(N2CCCCC2)cc1Br | -3.83%
CCOC(=O)N1CCN(C2CC(=O)N(c3ccc(C)cc3)C2=O)CC1 (stereo not shown) | 1.62%
Cc1cc(C)cc(N=c2c([N+](=O)[O-])nn(-c3cccc(Cl)c3)n2O)c1 | -6.03%
CCCCC[n+]1ccn(C2=C([O-])c3ccccc3C(=O)/C2=N\S(=O)(=O)c2ccc(Br)cc2)c1 | -39.1%
O=C(CN1C(=O)CC(c2ccco2)Sc2ccccc21)Nc1ccc2c(c1)OCCO2 (stereo not shown) | -6.73%
CCN(C(=O)C1CCN(c2nc(-c3ccc(OC)cc3)no2)CC1)c1ccccc1 | -24.7%
Fc1ccccc1CSc1ncnc2sc3c(c12)CCCC3 | 2.75%
CC(C)Cc1nc2oc3c(NCc4cccnc4)ncnc3c2c2c1CCC2 | -50.8%
O=C(CCS(=O)(=O)c1ccc(F)cc1)Nc1nc(-c2ccccn2)cs1 | -12.6%
COc1ccc(CCn2c(=S)[nH]c3cc(C(=O)NCc4ccco4)ccc3c2=O)cc1OC | -1.08%
CC1=C(C(=O)OCc2ccccc2)C(c2ccc(Cl)cc2Cl)NC(=O)N1CCCCCC(=O)O (stereo not shown) | -16.2%
CN1CCN(CC(=O)N/N=C\c2c[nH]c3ccccc23)CC1 | 16.2%
COc1ccc(-c2c(-c3ccc(OCC(=O)NN)cc3O)n[nH]c2C(F)(F)F)cc1 | -5.25%
CSc1cccc(CN2CCN(Cc3ccc(F)c(F)c3)C(CCO)C2)c1 (stereo not shown) | -69.5%
CCN(CC)c1ccc(Nc2nc(N3CCOCC3)c3ccccc3n2)cc1 | -71.8%
O=C(Oc1ccccc1)N(c1ccccc1)c1ccccc1 | 2.8%

Compound | hERG current change (%, negative = inhibition) at 10uM
O=C(COc1cccc(Cl)c1)Nc1ccc2c(c1)CCC2 | -3.73%
O=C(CN1CCCC1)Nc1ccc(S(=O)(=O)N2CCCCC2)cc1 | 4.2%
Cc1ccccc1-n1c(Cn2c(=O)sc3ccccc32)nnc1SCC(=O)NCC1CCCO1 (stereo not shown) | -2.85%
Cc1ccc(C(=O)Nc2cccc(C(F)(F)F)c2)cc1NC(=O)c1ccno1 | -67%
Cc1ccc(S(=O)(=O)N2CCOCC2)cc1NC(=O)c1cc(-c2ccccn2)nc2ccccc12 | -46.7%
Cc1ccc(C(=O)C[n+]2ccc(Cc3ccccc3)cc2)cc1.[Cl-] | -73.6%
O=C(c1ccc(Cl)cc1)C1CCCN(C2CCSCC2)C1 (stereo not shown) | -78.9%
Cc1c(C)n2c(SCC(=O)N3CCC(C)CC3)nnc2[nH]c1=O | 15.3%
O=c1[nH]c(=O)n(-c2ccc(F)cc2)c(O)c1/C=C1\C=Nc2ccccc21 | 6.63%
O=C(/C=C/c1ccc(-c2ccccc2[N+](=O)[O-])o1)c1ccccc1 | 18.4%
COc1ccccc1CN(C)C(=O)c1cccc(S(=O)(=O)N2CCc3ccccc3C2)c1 | -4.08%
COC(=O)/C=C1/SC(=NC(=O)c2ccccc2)NC1=O | -13.9%
CCn1c(=NC(=O)CS(=O)(=O)c2ccc(C)cc2)sc2cccc(OC)c21 | -0.869%
COc1ccc(NC(=S)N2CCN(Cc3cccc(F)c3)CC2)c(OC)c1 | -6.36%
CCCCC(=O)N/N=C/c1ccc(-c2ccc([N+](=O)[O-])cc2)o1 | -21.9%
Cl.O=C1CSC(c2ccc([N+](=O)[O-])cc2)N1CCN1CCCCC1 (stereo not shown) | -94.9%
O=C(NC1CCCC1)c1ccccc1OCc1ccccc1 | -39.6%
O=C(Nc1cccc(O)c1)c1noc2c1CCCCC2 | -8.56%
CNCCCc1[nH]nc(N)c1C#N | 4.22%
O=c1cccc2n1CC1CC2CN(c2ncnc3c2cnn3-c2ccc(Cl)cc2)C1 (stereo not shown) | -62.1%
O=C(NCc1n[nH]c(=O)c2ccccc12)C1CC(=O)N(c2ccccc2)C1 (stereo not shown) | -1.81%
CCOc1ccc(S(=O)(=O)N2CCOCC2)cc1[N+](=O)[O-] | -52.2%

Compound | hERG current change (%, negative = inhibition) at 10uM
Cc1c(C)c2cc(Cl)c(OCC(=O)N3C[C@H]4C[C@@H](C3)c3cccc(=O)n3C4)cc2oc1=O | 1.78%
O=C(Cc1ccc(Cl)cc1Cl)Nc1cccc(S(=O)(=O)Nc2ccccc2F)c1 | -1.71%
COc1ccc(C(=O)c2sc3nc(-c4ccccc4)ccc3c2N)cc1OC | 18.1%
O=[N+]([O-])c1ccc(C(O)CSC(=S)N2CCCCC2)cc1 (stereo not shown) | -3.13%
CNC(=S)Nc1cc(C)ccc1OC(F)F | 2.85%
O=C(N/N=C/c1ccc(O)cc1)c1csc2c1CCCC2 | -19.7%
O=C(NCc1ccc(Cl)s1)C1CCC(=O)N(CCc2cccc(F)c2)C1 (stereo not shown) | -60.2%
CCCc1nn(C)c2c1C(c1ccncc1)C(C#N)=C(N)O2 (stereo not shown) | 15.4%
c1ccc(-c2cc(-c3ccccc3)[nH]n2)cc1 | 12.3%
NC(=O)C1CCN(CC(=O)Nc2ccccc2C(=O)NC2CC2)CC1 | 1.42%
COc1cccc(-c2ccc(NC(=O)C3CCCN(Cc4cnc(C)s4)C3)cc2)c1 (stereo not shown) | 2.11%
CCCCOc1ccc(CSC(=N)N)cc1[N+](=O)[O-].Cl | -64.1%
Cc1nn(Cc2c(Cl)cccc2Cl)c(C)c1N | 9.12%
CCC(=O)N1CCC2(CC1)Oc1ccc(Cl)cc1C(=O)C21CC(c2cccnc2)=NO1 (stereo not shown) | -15.1%
N#C/C(=C\c1ccc(-c2ccc(C(=O)O)cc2)o1)C(=O)Nc1ccc(F)cc1 | 25.6%
COc1ccc(NC(=O)CN(C)C(=O)c2ccc(N3CCOCC3)c([N+](=O)[O-])c2)cc1 | -46.3%
COc1ccc(N2CCN(CC(=O)c3c[nH]c4ccccc34)CC2)cc1 | 8.09%
COc1ccc2c(C)cc(N3CCCCCC3)nc2c1.O=C(O)C(=O)O | -82%
CCCCNC(=O)c1onc(CSc2ccc(F)cc2)c1C(=O)NCCCC | -10.2%
CCCc1ccc(OCC(O)CN2CCCC2)cc1.Cl (stereo not shown) | -27.8%
CSc1nc(=S)n(-c2ccc([N+](=O)[O-])cc2)c(C)c1C(C)=O | -68.3%
CCOC(=O)N1CCN(C(=O)COc2cccc3c2CCN(Cc2ccccc2F)C3=O)CC1 | -31.4%

Compound | hERG current change (%, negative = inhibition) at 10uM
CCN1C(=O)c2ccccc2Sc2ccc(C(=O)NCCN3CCOCC3)cc21 | -5.49%
COc1ccc(OCC(=O)Nc2cc(NC(=O)c3ccco3)ccc2OC)cc1 | 5.23%
COC(=O)c1ccc(S(=O)(=O)NCc2ccco2)o1 | 6.1%
O=C(CCc1nnc(C2CCCCC2)o1)N1CCN(Cc2ccccc2)CC1 | 5.53%
CCCCn1c(SCC(=O)NCc2ccco2)nc2cc(S(N)(=O)=O)ccc21 | -7.32%
Cc1ccc(O)c(C2=Nc3ccccc3N=C(c3cccs3)C2)c1 | 12%
Cc1ccc2c(Cl)cc(Cl)c(OCC(=O)NCCc3ccccn3)c2n1 | -42.7%
Cn1ncn2c(=O)c3c(nc12)-c1ccccc1CC31CCCC1 | 1.56%
Cc1ccc(C(=O)NCc2ccco2)cc1S(=O)(=O)Nc1cccc(C)c1C | -32.2%
CN1CCC(Oc2ccccc2Sc2ccc(C(F)(F)F)cc2)CC1.O=C(O)C(=O)O | -63.2%
COc1cc(OC)cc(C(=O)NNC(=S)NC(=O)c2cccnc2)c1 | 14.4%
COc1ccc(NC(C)=O)cc1NC(=O)CN1CCN(C2c3ccccc3-c3ccccc32)CC1 | 3.55%
O=C(O)C(=O)O.OC(CNCCc1ccc(Cl)cc1Cl)COc1ccccc1 (stereo not shown) | -25.7%
COCCCNCCCOc1ccc(Cl)cc1C(C)(C)C | -57.5%
O=C(O)CCn1c(=O)[nH]c2ccccc2c1=O | 12.4%
CCOCC(=O)Nc1cc(-c2cn3cccnc3n2)ccc1C | 6.69%
O=C(NCc1cn2ccsc2n1)c1c(F)cccc1Cl | 7.32%
Cl.O=C(NCCCN1CCOCC1)C(=O)c1c[nH]c2ccccc12 | -3.03%
O=c1[nH]c2ccccc2cc1CN(CC1CCCO1)S(=O)(=O)c1ccc(Cl)cc1 (stereo not shown) | -75.1%
